Experiment [1] is described as follows: compounds binding Alexa647 anti-His antibody – biochemical, small-molecule microarray, 635 nm fluorescence, artefact control for SMM control protein annotation, primary screen (AID 1128).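 Further: score merges feature fluorescence with signal-to-noise for each printed compound spot.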 The settings on record: higher = more signal.
Experiment [2] deals with Human papillomavirus type 1a E7 protein (residues 1-88). The experiment in a line: HPV1a E7 small-molecule binders, primary screen, biochemical, small-molecule microarray, residues 1-88, 635 nm (AID 1129). The settings on record: small-molecule microarray binding, fluorescence 635 nm; higher = more signal.
The target in experiment [3] is Focal adhesion kinase 1 (Homo sapiens) (UniProt Q05397). The experiment in a line: PTK2 protein binding on printed compound slides – biochemical, small-molecule microarray, 635/667 nm fluorescence, BSA, DTT, primary screen (AID 1130).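 Further: composite of spot emission at 667 nm and signal to noise over triplicate slides.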 The settings on record: 635 nm fluorescence, higher = more signal.
The subject of experiment [4] is Fibrinogen (Alexa647-labelled). The experiment is described as follows: Alexa647-fibrinogen binding to printed small molecules – biochemical, small-molecule microarray, 635/667 nm fluorescence, artefact control for SMM control-protein annotation, profiling panel (AID 1131).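 Further: z-score merges 667 nm fluorescence with per-spot signal-to-noise over triplicate slides.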 The settings on record: fibrinogen-A647 binding fluorescence, higher = more signal.
In experiment [5] the target is Follistatin (Homo sapiens) (UniProt P19883). The experiment in a line: FST protein binding to printed compounds – biochemical, small-molecule microarray, 635/667 nm fluorescence, primary screen (AID 1132). The settings on record: 635 nm fluorescence, higher = more signal.
The target in experiment [6] is Fibroblast growth factor 2 (Homo sapiens) (UniProt P09038). The experiment is described as follows: basic fibroblast growth factor binding to printed compounds – biochemical, small-molecule microarray, 635/667 nm fluorescence, primary screen (AID 1133). The settings on record: FGF2, fluorescence 635/667, higher = more signal.
The nature of experiment [7]: JC-1 mitochondrial potential readout, lung cancer cells – cell-based, A549, JC-1 fluorescence, basal, 24 h, 100 nL, profiling panel (AID 1138).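 Further: A549 lung adenocarcinoma cells under basal conditions with no added stimulus; test concentration not given here.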 The settings on record: higher = more signal.
A further experiment relates to Lefty1. The experiment in a line: Lefty1 protein binding to printed compounds – biochemical, small-molecule microarray, 635/667 nm fluorescence, primary screen (AID 1139). The settings on record: fluorescence 635/667, higher = more signal.
Experiment [8] deals with wheat germ agglutinin (Triticum aestivum), Alexa647-labelled. The experiment is described as follows: Alexa647-WGA lectin binding to printed small molecules – biochemical, small-molecule microarray, 635/667 nm fluorescence, artefact control for SMM control-protein annotation, profiling panel (AID 1140).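 Further: score merges 667 nm feature emission with signal to noise over triplicate slides.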 The settings on record: WGA-A647 binding, 635 nm fluorescence, higher = more signal.

The target of experiment [9] is Luciferin 4-monooxygenase (Photinus pyralis) (UniProt P08659). The experiment is described as follows: inhibition of purified Photinus pyralis luciferase – biochemical, luminescence, purified enzyme, 2006 set, primary screen (AID 1141).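 Further: cell-free assay with purified firefly luciferase at 100 ng per well in PBS; test concentration not given here.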 The settings on record: purified firefly luciferase, SteadyGlo luminescence, 30 min; higher = more signal, called active from +8 up or from −8 down.

For 16 molecules, composite z-score and z-score results are on record in PubChem BioAssay.

Molecules are shown by their SMILES. Calls of active or inactive are those of the source.

Focal adhesion kinase 1 (Homo sapiens), sequence (Q05397 whole entry, looked up): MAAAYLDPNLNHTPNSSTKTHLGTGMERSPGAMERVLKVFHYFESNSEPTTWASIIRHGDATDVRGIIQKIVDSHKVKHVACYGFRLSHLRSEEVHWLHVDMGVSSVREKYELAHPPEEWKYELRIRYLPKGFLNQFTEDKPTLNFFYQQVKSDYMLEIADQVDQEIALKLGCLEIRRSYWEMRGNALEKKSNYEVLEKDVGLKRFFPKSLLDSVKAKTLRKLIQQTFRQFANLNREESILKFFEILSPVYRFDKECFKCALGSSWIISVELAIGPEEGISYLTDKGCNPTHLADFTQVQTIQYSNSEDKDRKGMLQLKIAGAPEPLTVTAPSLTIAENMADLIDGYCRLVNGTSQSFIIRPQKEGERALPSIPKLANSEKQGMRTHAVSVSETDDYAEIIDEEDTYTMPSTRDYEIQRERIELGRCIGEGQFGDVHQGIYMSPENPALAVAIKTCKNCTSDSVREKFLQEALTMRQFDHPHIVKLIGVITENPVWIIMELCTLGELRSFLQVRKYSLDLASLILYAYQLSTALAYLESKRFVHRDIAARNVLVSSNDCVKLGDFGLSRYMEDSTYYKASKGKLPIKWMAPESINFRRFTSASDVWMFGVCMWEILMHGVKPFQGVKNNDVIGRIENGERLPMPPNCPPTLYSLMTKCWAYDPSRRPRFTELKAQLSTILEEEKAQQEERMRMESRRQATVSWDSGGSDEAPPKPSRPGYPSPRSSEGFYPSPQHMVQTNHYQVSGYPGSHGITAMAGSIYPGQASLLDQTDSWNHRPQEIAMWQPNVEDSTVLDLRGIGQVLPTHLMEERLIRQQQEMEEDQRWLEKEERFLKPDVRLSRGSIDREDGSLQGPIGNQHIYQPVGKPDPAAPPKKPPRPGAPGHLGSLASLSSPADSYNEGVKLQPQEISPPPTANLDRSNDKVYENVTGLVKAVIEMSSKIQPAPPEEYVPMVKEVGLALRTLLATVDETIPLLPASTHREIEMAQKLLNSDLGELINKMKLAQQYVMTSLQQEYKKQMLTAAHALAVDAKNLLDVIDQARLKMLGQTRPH
Fibroblast growth factor 2 (Homo sapiens), sequence (P09038 whole entry, looked up): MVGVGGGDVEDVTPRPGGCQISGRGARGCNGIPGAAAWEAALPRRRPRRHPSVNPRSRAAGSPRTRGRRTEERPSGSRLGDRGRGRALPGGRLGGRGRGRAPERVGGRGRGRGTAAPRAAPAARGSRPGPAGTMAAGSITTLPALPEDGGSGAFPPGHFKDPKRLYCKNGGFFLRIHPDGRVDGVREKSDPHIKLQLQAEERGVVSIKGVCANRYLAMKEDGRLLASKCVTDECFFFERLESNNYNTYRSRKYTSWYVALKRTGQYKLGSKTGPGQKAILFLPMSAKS
Follistatin (Homo sapiens), sequence (P19883 whole entry, looked up): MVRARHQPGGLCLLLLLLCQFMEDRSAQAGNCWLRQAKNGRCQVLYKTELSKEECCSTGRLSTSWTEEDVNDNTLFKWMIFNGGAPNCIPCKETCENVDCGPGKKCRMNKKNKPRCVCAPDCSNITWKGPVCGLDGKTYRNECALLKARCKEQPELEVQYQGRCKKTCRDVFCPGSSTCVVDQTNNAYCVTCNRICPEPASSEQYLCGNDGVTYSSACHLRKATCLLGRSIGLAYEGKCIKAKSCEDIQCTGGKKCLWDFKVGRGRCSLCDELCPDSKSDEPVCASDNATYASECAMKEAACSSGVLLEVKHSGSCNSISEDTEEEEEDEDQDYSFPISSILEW
Luciferin 4-monooxygenase (Photinus pyralis), sequence (P08659 whole entry, looked up): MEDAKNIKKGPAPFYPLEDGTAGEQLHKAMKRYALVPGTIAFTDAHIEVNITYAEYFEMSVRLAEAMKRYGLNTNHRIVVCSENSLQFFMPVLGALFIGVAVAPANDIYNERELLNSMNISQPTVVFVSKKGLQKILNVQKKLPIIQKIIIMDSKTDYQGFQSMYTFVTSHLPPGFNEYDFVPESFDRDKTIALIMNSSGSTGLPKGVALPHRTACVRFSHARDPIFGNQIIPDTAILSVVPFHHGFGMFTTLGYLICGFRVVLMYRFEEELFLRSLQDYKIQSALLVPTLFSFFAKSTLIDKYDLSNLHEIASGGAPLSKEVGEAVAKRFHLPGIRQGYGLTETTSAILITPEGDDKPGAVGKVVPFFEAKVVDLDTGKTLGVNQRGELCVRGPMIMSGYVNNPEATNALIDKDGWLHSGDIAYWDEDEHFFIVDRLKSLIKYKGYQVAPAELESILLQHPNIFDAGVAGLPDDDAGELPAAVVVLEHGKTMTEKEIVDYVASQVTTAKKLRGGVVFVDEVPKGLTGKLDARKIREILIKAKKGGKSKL

On to `Cc1ccc(S[C@]2(C(=O)NCC(F)(F)F)CC(=O)N(C(C)C)[C@@H]2c2ccc(CO)cc2I)cc1`, for which the composite z-score in [1] is -1.45; in experiment [2], -0.68; in [3] it was -0.188; in experiment [4], -1.11; in experiment [5], -0.366; in experiment [6], 0.0888. Further, the composite z-score in the experiment on Lefty1 is -1.13; in experiment [8], -0.86. Further, the z-score in experiment [7] is 0.758; in experiment [9], -1.01 (inactive).

For the molecule `CCCCCC1=C2CNC(CCC)(C(=O)OC)C=C2C(C)C1=O` (stereo not given), the composite z-score is -0.252 in [1]; 0.859 in [2]; 0.682 in experiment [3]; -0.288 in [4]; -0.249 in experiment [5]; 0.0833 in [6]. The figures for the composite z-score (in the experiment with Lefty1; in experiment [8]) were -0.444 and -0.0925, respectively. In addition, the z-score is 0.424 in [7] and 0.443 (inactive) in experiment [9].

Regarding `COc1ccc(CCN2C(=O)[C@@]3(c4ccc([N+](=O)[O-])cc4)CC(=O)N(C4CCCCC4)[C@@H]3c3ccc(CO)cc32)cc1`, the composite z-score in [1] is 0.521; in experiment [2] it was -0.82; in experiment [3], 0.151; in [4] it was -0.382; in [5] it was 1.42; in [6], 1.4. In addition, the composite z-score is 0.563 with Lefty1 and -0.569 in experiment [8]. The z-score was -0.552 in experiment [7] and 0.3 (inactive) in [9].

Consider `O=C1C2C=CC(C(O)C(c3ccccc3)c3ccccc3)N(n3cnnc3)C2C(=O)N1Cc1ccccc1` (stereo not given), for which the composite z-score in experiment [1] was 0.305; in experiment [2] it was 1.21; in experiment [3], 0.638; in experiment [4], 0.977; in experiment [5] it was 0.552; in experiment [6], 1.54. The composite z-score worked out at 0.0063 in the experiment with Lefty1 and 0.131 in [8]. In addition, the z-score in experiment [7] was -0.806; in experiment [9] it was 1.01 (inactive).

For `NC(=O)[C@@H]1[C@H]2C(=O)O[C@H](c3ccccc3)[C@H](c3ccccc3)N2[C@H](c2ccc(O)cc2)[C@@]12C(=O)Nc1ccc(C#CC3(O)CCCCCC3)cc12`, the composite z-score in [1] was 0.6; in experiment [2], -0.239; in experiment [3] it was -0.205; in experiment [4], -0.819; in experiment [5], -0.0584; in experiment [6], -0.384. Also, the composite z-score is -0.502 in the experiment on Lefty1 and -0.0999 in experiment [8]. Besides, the values for the z-score in [7] and in [9] were -1.06 and -0.869 (inactive), respectively.

Regarding `O=C1NCC(=O)N2[C@@H]1C[C@@H](C(=O)O)[C@H]2c1cccc(OCCO)c1`, the composite z-score was found to be 1.85 in [1]; 1.34 in [2]; 4.87 in experiment [3]; 0.654 in [4]; 1.52 in [5]; 1.5 in experiment [6]. Also, the composite z-score is 1.84 in the experiment on Lefty1 and 1.45 in experiment [8]. The z-score in [7] is 0.221; in [9], -0.707 (inactive).

In the case of `CCOC(=O)C=Cc1cc([N+](=O)[O-])ccc1O`, the composite z-score in experiment [1] is -0.59; in experiment [2] it was -0.455; in [3], -0.0779; in [4] it was -0.429; in experiment [5] it was -0.907; in experiment [6], -0.652. Further, the composite z-score with Lefty1 is -0.83; in experiment [8], -0.0396. The z-score is -2.31 in [7] and 1.38 (inactive) in experiment [9].

As for `COCC(=C=CC[C@@H](O)c1ccccc1OCCO)C[C@@H](O)c1cc(Cl)cc(Cl)c1O`, the composite z-score in [1] was found to be 0.819; in [2], 1.23; in experiment [3], 0.14; in [4], 0.867; in experiment [5], 1.24; in experiment [6], 1.21. Also, the results for the composite z-score (in the experiment with Lefty1; in experiment [8]) were 0.666 and 0.289, respectively. The figures for the z-score in experiment [7] and in [9] were -0.41 and -1.02 (inactive), respectively.

On to `[N-]=[N+]=Nc1ccccc1[C@H]1OC(c2ccc(OCCCO)cc2)=N[C@@]1(Cc1ccccc1)C(=O)O`, for which the composite z-score in experiment [1] came to 0.864; in experiment [2] it was 1.25; in experiment [3], 0.345; in experiment [4] it was 1.04; in experiment [5] it was 1.17; in experiment [6] it was 0.284. Besides, the figures for the composite z-score (in the experiment on Lefty1; in experiment [8]) were 0.708 and 0.611, respectively. Besides, the z-score in experiment [7] was 0.384; in experiment [9], -9.33 (active).

For `COC(=O)c1c(CC[C@@H](CO)NC(=O)N2CCC[C@H]2Cn2cc(-c3ccccn3)nn2)oc(C(C)=O)c1C(=O)OC`, the composite z-score in [1] is 0.0014; in experiment [2], 0.282; in experiment [3], 0.16; in [4], -0.975; in [5], -0.0633; in experiment [6], 0.123. For the same molecule, the composite z-score came out at 0.427 in the experiment on Lefty1 and 0.0776 in experiment [8]. For the same molecule, the z-score in experiment [7] is -0.53; in [9], 0.793 (inactive).

With `COc1ccc(C(=O)Nc2ccc(CN3C(=O)[C@@]4(O[C@@H](CCn5cc([C@H](O)c6ccccc6)nn5)[C@H]([Si](C)(C)c5ccc(OC)cc5)[C@H]4C)c4ccccc43)cc2)cc1`, the composite z-score in experiment [1] is 0.848; in experiment [2], -0.024; in experiment [3] it was -0.103; in experiment [4] it was 0.579; in experiment [5] it was 0.836; in experiment [6], -0.019. In addition, the composite z-score in the experiment with Lefty1 was 0.526; in experiment [8], 0.376. Moreover, the z-score in experiment [7] was 1.83; in experiment [9], -0.753 (inactive).

In the case of `CC(C)(C)OC(=O)CC[C@]1(C(=O)O)N=C(c2ccc(OCCCO)cc2)O[C@H]1c1ccccc1N=[N+]=[N-]`, the composite z-score came out at 1.95 in [1]; 0.815 in experiment [2]; 0.238 in experiment [3]; 0.882 in experiment [4]; 0.891 in [5]; 0.0606 in [6]. Further, the composite z-score is -0.811 in the experiment on Lefty1 and 0.963 in experiment [8]. The z-score in experiment [7] is -0.974; in [9] it was -10.5 (active).

On to `COCCOC(=O)N1C(=O)[C@@]2(c3cc(C#Cc4ccc(OC)cc4)ccc31)[C@H](C(N)=O)[C@H]1C(=O)O[C@H](c3ccccc3)[C@H](c3ccccc3)N1[C@@H]2c1ccccc1OCCO`, for which the composite z-score in experiment [1] was found to be 2.24; in experiment [2] it was 1.21; in experiment [3], 0.861; in experiment [4] it was 1; in [5] it was 1.3; in experiment [6], 1.42. For the same molecule, the values for the composite z-score (in the experiment on Lefty1; in experiment [8]) were 1.58 and 0.901, respectively. Moreover, the z-score is -1.47 in experiment [7] and 0.0449 (inactive) in [9].

Consider `[N-]=[N+]=NCc1ccccc1[C@@H]1OC(c2ccc(OCCCO)cc2)=N[C@]1(CCS(=O)(=O)c1ccccc1)C(=O)NCCN1CCOCC1`, for which the composite z-score in [1] came to 1.68; in experiment [2], 1.29; in [3], 0.261; in experiment [4] it was 1.03; in [5] it was 1.43; in experiment [6] it was 0.913. The composite z-score came to 0.684 in the experiment on Lefty1 and 1.31 in experiment [8]. Besides, the values for the z-score in [7] and in experiment [9] were 0.721 and -2.52 (inactive), respectively.

With `C=C(CCCC)C(=O)CC[C@H](OC(C)=O)c1cccc(OCCO)c1`, the composite z-score in experiment [1] was -0.393; in [2], -0.755; in [3] it was 0.5; in experiment [4] it was -1.29; in [5] it was -0.732; in experiment [6], -0.546. Further, the values for the composite z-score (with Lefty1; in experiment [8]) were -0.492 and -0.881, respectively. The z-score is -0.299 in experiment [7] and 0.0336 (inactive) in experiment [9].

On to `CC(C)N1C(=O)[C@@]2(Cc3ccccc31)c1ccccc1C(=O)N(C1CCCCC1)[C@H]2c1ccc(CO)cc1`, for which the composite z-score in [1] is -0.192; in experiment [2], 0.37; in [3], -0.0723; in experiment [4], 0.193; in experiment [5] it was 1.33; in experiment [6] it was 0.254. Further, the composite z-score was 0.958 with Lefty1 and -0.01 in [8]. For the same molecule, the results for the z-score in [7] and in experiment [9] were -0.958 and 1.11 (inactive), respectively.
